# Experimental data from PubChem BioAssay (NCATS).
# Inconclusive results are not listed. A call without a number means that no potency is given here. Active and inactive are the calls of the source. The call rests on the fitted dose curve; in most records, active means well fitted inhibition curve with a large enough effect; inconclusive means small, poorly fitted or top-dose-only effect; inactive means flat fitted curve, though single readings scatter.
# Biological target: Glutathione peroxidase 1 (Homo sapiens) (UniProt P07203)
# Assay: Primary qHTS Assay for Inhibitors of Recombinant Selenoprotein Glutathione Peroxidase 1 (GPX1) (AID 1845191); further: nearly all actives have a fitted effect of over 65% in size
# Conditions: recombinant GPX1, GR-coupled NADPH fluorescence, 15 min; series mostly up to 48.8 µM
# Source text: Assay Provider: Elias S.J. Arner MD PhD.
# Department of Medical Biochemistry and Biophysics
# Karolinska Institutet, Solna, Stockholm, Sweden
# Selenoprotein glutathione peroxidases (GPX), like the ubiquitously expressed GPX1 and the ferroptosis modulator GPX4, enact their antioxidant activities by reducing hydroperoxides using glutathione. […] GPX1 and GPX4 inhibitors have thus shown promise as anti-cancer agents. Existing inhibitors are often promiscuous, or modulate GPX activity only indirectly, so novel direct inhibitors identified through screening against GPX1 and GPX4 could be valuable. Here, we developed optimized glutathione reductase (GR)-coupled GPX assays for the biochemical high-throughput screen (HTS) of almost 12,000 compounds with known mechanisms of action. Initial hits were triaged using a GR counter-screen, assessed for isoform specificity using a separate GPX2 assay, and were assessed for general selenocysteine-targeting activity using a thioredoxin reductase (TXNRD1) assay. With this suite of assays, we identified novel GPX1/GPX2- and GPX4-specific inhibitors and can here present a validated pipeline for future discovery research for selenoprotein-targeting agents.
# SEQUENCE No. (e.g., 1, 2, 3, etc.); […] (e.g., Cells, Incubation, Reagent, etc.); VALUE; DESCRIPTION.
# 1; Reagent 1; 3 uL; GPx1 enzyme or no enzyme control in 1536-well, black, solid Greiner assay plate.
# 2; Compound; 25 nL; Kalypsis pin tool (Wako USA) equipped with a 1536-well pin head.
# 3; Incubation; 30 min; room temperature.
# 4; Reagent 2; 1 uL; 10 nM GPX1, 1 mM GSH, 0.5 mM CHP, 0.5 mM NADPH, 100 nM GR, 0.01% BSA substrate
# 5; Detection; Fluorescence; ViewLux microplate reader, excitation 340 nm and emission 450 nm.
# 6; Incubation; 15 min; room temperature.
# 7; Detection; Fluorescence; ViewLux microplate reader, excitation 340 nm and emission 450 nm.
# NOTES (numbers refer to Sequence numbers above)
# 1. 3 uL of 16.66 nM GPX1 and 0.016% BSA in assay buffer (50 mM Tris-HCl, 2 mM EDTA (pH 7.5), 150 mM NaCl) was added to columns 3-48 of 1536-well assay plates using a BioRAPTR Flying Reagent Dispenser (Let's Go Robotics (LGR), Carlsbad, CA). A no-enzyme control (0.01% BSA in TES assay buffer) was added to columns 1-2.
# 2. 25 nL of test compounds and DMSO controls were added to each well with a pin tool (Kalypsys).
# 3. The assay plates were incubated for 30 minutes at room temperature.
# 4. 1 uL of master mix (500 nM glutathione reductase (GR), 5 mM reduced glutathione (GSH), 2.5 mM NADPH in assay buffer) was added. 1 uL of cumene hydroperoxide (CHP) ([2.5 mM] in 50% EtOH) was then added within 5 minutes to initiate the reaction. Final concentrations were: 10 nM GPX1, 1 mM GSH, 0.5 mM CHP, 0.5 mM NADPH, 100 nM GR, 0.01% BSA.
# 5. Initial fluorescence readout (t=0) at 340/450 nm was measured using a ViewLux multimodal detector (PerkinElmer, Waltham, MA).
# 7. Endpoint fluorescence readout (t=15) at 340/450 nm was measured 15 min after room temperature incubation.
# Glutathione peroxidase 1 (Homo sapiens), sequence (P07203 whole entry, looked up): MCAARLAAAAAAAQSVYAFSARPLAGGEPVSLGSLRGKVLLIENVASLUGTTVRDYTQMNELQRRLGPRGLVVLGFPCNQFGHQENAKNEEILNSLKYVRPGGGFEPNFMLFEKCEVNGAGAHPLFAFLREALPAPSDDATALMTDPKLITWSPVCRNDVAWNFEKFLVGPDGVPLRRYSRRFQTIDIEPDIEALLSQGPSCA
row,SMILES,Potency
1,CC(=O)Oc1ccccc1C(=O)O,inactive
2,O=c1[nH]c(-c2ccc(C(F)(F)F)cc2)nc2c1CSCC2,inactive
3,O=c1ncn2nc(Sc3ccc(F)cc3F)ccc2c1-c1c(Cl)cccc1Cl,inactive
4,Cc1cc2c(F)c(Oc3ncnn4cc(OC[C@@H](C)O)c(C)c34)ccc2[nH]1,inactive
5,O=C(Nc1cccnc1)N1CCC(Cc2cccc(Oc3ccc(C(F)(F)F)cn3)c2)CC1,inactive
6,Cc1cnc(NC(=O)C2=C(O)c3ccccc3S(=O)(=O)N2C)s1,inactive
7,NS(=O)(=O)c1cc2c(cc1Cl)NC=NS2(=O)=O,inactive
8,C[C@]12CCC(=O)C=C1CC[C@@H]1[C@@H]2[C@@H](O)C[C@@]2(C)[C@H]1CC[C@]2(O)C(=O)CO,inactive
9,CCOc1cc(N2CCC(O)CC2)ccc1Nc1ncc2c(n1)N(C)c1ccccc1C(=O)N2C,inactive
10,COc1ccc(COc2cc3oc(=O)c4cc(C(C)O)ccc4c3cc2OC)cc1 (stereo not given),inactive
11,NC(=O)c1ccc(I)c([N+](=O)[O-])c1,inactive
12,Cn1cc(-c2ccc3nnc(C(F)(F)c4ccc5ncccc5c4)n3n2)cn1,inactive
13,C#Cc1cccc(Nc2ncnc3cc(OCCOC)c(OCCOC)cc23)c1,inactive
14,CCOc1ccn(-c2ccc(F)cc2)c(=O)c1C(=O)Nc1ccc(Oc2ccnc(N)c2Cl)c(F)c1,inactive
15,COc1ccc([C@@H]2CC(=O)c3c(O)cc(O[C@@H]4O[C@H](CO[C@@H]5O[C@@H](C)[C@H](O)[C@@H](O)[C@@H]5O)[C@@H](O)[C@H](O)[C@@H]4O)cc3O2)cc1O,inactive
16,COc1cc(F)c(F)c(Nc2ccc(I)cc2F)c1NS(=O)(=O)C1(C[C@H](O)CO)CC1,inactive
17,CC(C)c1onc(-c2c(Cl)cccc2Cl)c1COc1ccc(/C=C/c2cccc(C(=O)O)c2)c(Cl)c1,inactive
18,O=C1CCc2cc(OCCCCc3nnnn3C3CCCCC3)ccc2N1,inactive
19,CCOC(=O)N1CCC(=C2c3ccc(Cl)cc3CCc3cccnc32)CC1,inactive
20,COc1ccc(CCN2CCN(CCCc3ccccc3)CC2)cc1OC,inactive

row,SMILES,Potency
1,CCC(=O)N[C@H]1CC[C@H](C(=O)N(C)c2ccc(-c3nc4ccccc4o3)cc2)C1,inactive
2,CCCC(CCC)C(=O)O,inactive
3,CN1CCN(CCCN2c3ccccc3Sc3ccc(C(F)(F)F)cc32)CC1,inactive
4,OC[C@H](Cc1ccccc1)Nc1nc(Oc2ccc3c(c2)CCC3)nc2c1ncn2Cc1ccc(-c2ccccc2)cc1,inactive
5,Cc1ccc(-n2nc(C(C)(C)C)cc2NC(=O)Nc2ccc(OCCN3CCOCC3)c3ccccc23)cc1,inactive
6,OCCC#Cc1nc(-c2ccc(F)cc2)c(-c2ccncc2)n1CCCc1ccccc1,inactive
7,CCC(C)(C)C(=O)O[C@H]1C[C@@H](C)C=C2C=C[C@H](C)[C@H](CC[C@@H]3C[C@@H](O)CC(=O)O3)[C@H]21,inactive
8,CC1(C)Cc2c(-c3ccccc3)c(-c3ccc(Cl)cc3)c(CC(=O)O)n2C1,inactive
9,CCCS(=O)(=O)Nc1ccc(F)c(C(=O)c2c[nH]c3ncc(-c4ccc(Cl)cc4)cc23)c1F,inactive
10,Cc1cc([C@@H](C)Nc2ccccc2C(=O)O)c2nc(N3CCOCC3)cc(=O)n2c1,inactive
11,CN[C@@H](C)C(=O)N[C@H]1CCCC[C@H]2CC[C@@H](C(=O)N[C@@H](c3ccccc3)c3cn(CCCCc4ccc(CCCCn5cc([C@@H](NC(=O)[C@@H]6CC[C@@H]7CCCC[C@H](NC(=O)[C@H](C)NC)C(=O)N76)c6ccccc6)nn5)cc4)nn3)N2C1=O,inactive
12,NC[C@H](O)c1ccc(O)c(O)c1,inactive
13,NC(=O)c1ccc(-c2nc(-c3ccc4c(c3)OCCO4)c(-c3ccccn3)[nH]2)cc1,inactive
14,NC(=O)c1ccc(-c2nc(-c3ccc4c(c3)OCO4)c(-c3ccccn3)[nH]2)cc1,inactive
15,Cc1c(CCOc2ccc(C(=O)O)cc2)c2cc(Cl)ccc2n1C(c1ccccc1)c1ccccc1,inactive
16,CCN(c1ccccc1)c1cc(NC)[n+](C)c(C)n1,inactive
17,Cc1ccnc(NS(=O)(=O)c2ccc(NC(=O)Nc3ccc(S(=O)(=O)Nc4nccc(C)n4)cc3)cc2)n1,inactive
18,COc1ccc(-c2c(-c3ccc(O)cc3O)n[nH]c2C)cc1,inactive
19,Oc1ccc(C2CNCCc3c2cc(O)c(O)c3Cl)cc1 (stereo not given),inactive
20,CC1(C)CNc2cc(NC(=O)c3cccnc3NCc3ccncc3)ccc21,inactive
